# Test results: PubChem BioAssay
# Inconclusive results are not listed. The source made the active and inactive calls.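 The calls were made as follows, unless noted: active = normalized viability below 100% at a tested concentration; inactive = the rest.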
# How the values were obtained:
# [1] = viability loss in pontine glioma line – cell-based, SU-DIPG-XVII, MIPE5.0, CellTiter-Glo, qHTS, dose response (AID 1347060; cut-off not given, nearly all actives have AC50 up to about 26 µM;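 also: cells exposed to compound for 48 hours before viability readout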); details: CellTiter-Glo ATP luminescence
# [2] = viability loss in pontine glioma line – cell-based, JHH-DIPG-1, MIPE4.0, CellTiter-Glo, qHTS, dose response (AID 1347062; cut-off not given, nearly all actives have AC50 up to about 27 µM;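 also: cells exposed to compound for two days before readout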); details: JHH-DIPG-1 viability, CellTiter-Glo ATP luminescence
# [3] = viability loss in pontine glioma line – cell-based, SU-DIPG-IV, MIPE4.0, CellTiter-Glo, qHTS, dose response (AID 1347063; cut-off not given, nearly all actives have AC50 up to about 30 µM;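 also: compound exposure lasted 48 hours before the viability readout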); details: CellTiter-Glo ATP luminescence
# [4] = viability loss in pontine glioma line – cell-based, SU-DIPG-XIII, MIPE5.0, CellTiter-Glo, qHTS, dose response (AID 1347064; cut-off not given, nearly all actives have AC50 up to about 23 µM;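 also: cells exposed to compound for 48 hours before the viability read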); details: CellTiter-Glo ATP luminescence
# [5] = viability loss in pontine glioma line – cell-based, SU-DIPG-XXV, MIPE5.0, CellTiter-Glo, qHTS, dose response (AID 1347065; cut-off not given, nearly all actives have AC50 up to about 26 µM;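 also: cells exposed to compound for 48 hours before ATP readout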); details: CellTiter-Glo ATP luminescence
# [6] = JHH-DIPG-1 glioma cell viability, MIPE5.0 library, CellTiter-Glo luminescence, qHTS (AID 1347067; cut-off not given, nearly all actives have AC50 up to about 26 µM;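 also: cells exposed to compound for 48 hours before readout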); details: JHH-DIPG-1 glioma viability, CellTiter-Glo ATP luminescence
# [7] = growth inhibition of DIPG cells – cell-based, MIPE5.0 library, qHTS (AID 1347068; cut-off not given, nearly all actives have IC50 up to about 30 µM;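 also: cells exposed to compound for 48 hours before viability readout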); details: SU-DIPG-XXV viability
# [8] = viability loss with induced miR-34 in A549 – imaging, A549 dox-inducible miR-34, nuclei and caspase counts, primary screen (AID 1347080;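 active = compounds whose cell count with miR-34 switched on is under 0.7 times the count with it off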); details: A549 miR-34 inducible, Hoechst nuclei count, 48 h
# [9] = compounds altering HSF1 focus formation in cells – imaging, Selleck Cancer Library (AID 1347162; in the data active = plate-normalised HSF1 focus index below about 0.46); details: human cells, HSF1 nuclear foci imaging, at 10 µM; SSMD: measured here: HSF1 foci SSMD mean; cell count: measured here: cell number; plate-normalised HSF1 focus index: stronger effect = lower value
# [10] = MELAS cybrid and Rieske KO viability enhancers – cell-based, MELAS cybrids, Rieske KO mouse fibroblasts, CellTiter-Glo, primary screen (AID 1508586;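 active = mean z-score across replicates of 1.96 or higher in either the MELAS or the Rieske mutant cell line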;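 also: z relative to plate mean and SD of compound and empty wells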); details: low glucose
# [11] = drug combination growth inhibition, ovarian cancer – cell-based, oncology-focused library, rucaparib conditional, profiling panel (AID 1508598); details: patient-derived ovarian cancer cells, CellTiter-Glo viability, 144 h, stronger effect = lower value
compound,measurement,setting,value
CC(C)(C)c1cnc(CSc2cnc(NC(=O)C3CCNCC3)s2)o1,AC50,[1],118 nM (active)
same,AC50,[2],166 nM (active)
same,AC50,[3],264 nM (active)
same,AC50,[4],833 nM (active)
same,AC50,[5],742 nM (active)
same,AC50,[6],1180 nM (active)
same,IC50,[7],934 nM (active)
same,fold change,"[8]; stronger effect = lower value, cell number ratio, induced over uninduced",0.966 (inactive)
same,fold change,[8]; measured here: relative caspase fold change +Dox/-Dox,1.56
same,cell count,"[8]; measured here: total cells with miR-34 induction, stronger effect = lower value",1470
same,cell count,[8]; measured here: total cells without miR-34 induction,1520
same,SSMD,[9],0.418
same,cell count,[9],7130
same,plate-normalised HSF1 focus index,[9],1.03 (inactive)
same,z-score,"[10]; MELAS cybrid survival, CellTiter-Glo 48 h, stronger effect = higher value",0.429 (inactive)
same,z-score,"[10]; Rieske KO mouse fibroblast survival, CellTiter-Glo 72 h",-1.89
same,viability,"[11]; at 0.000305 µM, OCI-C5x cells, with rucaparib 10 µM, 100% = cells with rucaparib alone",114% (inactive)
same,viability,"[11]; at 0.000305 µM, OCI-C5x cells, without rucaparib",105% (inactive)
same,viability,"[11]; at 0.000305 µM, OCI-P5x cells, with rucaparib 20 µM, 100% = cells with rucaparib alone",112% (inactive)
same,viability,"[11]; at 0.000305 µM, OCI-P5x cells, without rucaparib",111% (inactive)
same,viability,"[11]; at 0.00122 µM, OCI-C5x cells, with rucaparib 10 µM, 100% = cells with rucaparib alone",108% (inactive)
same,viability,"[11]; at 0.00122 µM, OCI-C5x cells, without rucaparib",104% (inactive)
same,viability,"[11]; at 0.00122 µM, OCI-P5x cells, with rucaparib 20 µM, 100% = cells with rucaparib alone",103% (inactive)
same,viability,"[11]; at 0.00122 µM, OCI-P5x cells, without rucaparib",106% (inactive)
same,viability,"[11]; at 0.00488 µM, OCI-C5x cells, with rucaparib 10 µM, 100% = cells with rucaparib alone",100% (active)
same,viability,"[11]; at 0.00488 µM, OCI-C5x cells, without rucaparib",103% (inactive)
same,viability,"[11]; at 0.00488 µM, OCI-P5x cells, with rucaparib 20 µM, 100% = cells with rucaparib alone",110% (inactive)
same,viability,"[11]; at 0.00488 µM, OCI-P5x cells, without rucaparib",104% (inactive)
same,viability,"[11]; at 0.0195 µM, OCI-C5x cells, with rucaparib 10 µM, 100% = cells with rucaparib alone",108% (inactive)
same,viability,"[11]; at 0.0195 µM, OCI-C5x cells, without rucaparib",98.5% (active)
same,viability,"[11]; at 0.0195 µM, OCI-P5x cells, with rucaparib 20 µM, 100% = cells with rucaparib alone",105% (inactive)
same,viability,"[11]; at 0.0195 µM, OCI-P5x cells, without rucaparib",110% (inactive)
same,viability,"[11]; at 0.0781 µM, OCI-C5x cells, with rucaparib 10 µM, 100% = cells with rucaparib alone",108% (inactive)
same,viability,"[11]; at 0.0781 µM, OCI-C5x cells, without rucaparib",100% (active)
same,viability,"[11]; at 0.0781 µM, OCI-P5x cells, with rucaparib 20 µM, 100% = cells with rucaparib alone",101% (inactive)
same,viability,"[11]; at 0.0781 µM, OCI-P5x cells, without rucaparib",104% (inactive)
same,viability,"[11]; at 0.313 µM, OCI-C5x cells, with rucaparib 10 µM, 100% = cells with rucaparib alone",94.4% (active)
same,viability,"[11]; at 0.313 µM, OCI-C5x cells, without rucaparib",97% (active)
same,viability,"[11]; at 0.313 µM, OCI-P5x cells, with rucaparib 20 µM, 100% = cells with rucaparib alone",95.6% (active)
same,viability,"[11]; at 0.313 µM, OCI-P5x cells, without rucaparib",85.8% (active)
same,viability,"[11]; at 1.25 µM, OCI-C5x cells, with rucaparib 10 µM, 100% = cells with rucaparib alone",9.76% (active)
same,viability,"[11]; at 1.25 µM, OCI-C5x cells, without rucaparib",9.99% (active)
same,viability,"[11]; at 1.25 µM, OCI-P5x cells, with rucaparib 20 µM, 100% = cells with rucaparib alone",22.5% (active)
same,viability,"[11]; at 1.25 µM, OCI-P5x cells, without rucaparib",14% (active)
same,viability,"[11]; at 5 µM, OCI-C5x cells, with rucaparib 10 µM, 100% = cells with rucaparib alone",12% (active)
same,viability,"[11]; at 5 µM, OCI-C5x cells, without rucaparib",10.8% (active)
same,viability,"[11]; at 5 µM, OCI-P5x cells, with rucaparib 20 µM, 100% = cells with rucaparib alone",20.3% (active)
same,viability,"[11]; at 5 µM, OCI-P5x cells, without rucaparib",11% (active)
